For some assays here: Potency and affinity values are given separately.
What was measured:
Parameters in all cases: scale not given: direction of the effect not stated beside the values
[1] = biological target: Protein translocase subunit SecA (Escherichia coli (strain K12)) (UniProt P10408); assay: Assay to Identify E. coli SecA ATPase Inhibitors; assay type: functional; settings: 30 µM
[2] = biological target: T1, Ubiquitin-activating enzyme e1, putative (Leishmania donovani (strain BPK282A1)) (UniProt E9BSI1); assay: Leishmania donovani Ubiquitin Activating Enzyme (LdE1); assay type: functional; settings: 30 µM
T1 sequence (whole entry): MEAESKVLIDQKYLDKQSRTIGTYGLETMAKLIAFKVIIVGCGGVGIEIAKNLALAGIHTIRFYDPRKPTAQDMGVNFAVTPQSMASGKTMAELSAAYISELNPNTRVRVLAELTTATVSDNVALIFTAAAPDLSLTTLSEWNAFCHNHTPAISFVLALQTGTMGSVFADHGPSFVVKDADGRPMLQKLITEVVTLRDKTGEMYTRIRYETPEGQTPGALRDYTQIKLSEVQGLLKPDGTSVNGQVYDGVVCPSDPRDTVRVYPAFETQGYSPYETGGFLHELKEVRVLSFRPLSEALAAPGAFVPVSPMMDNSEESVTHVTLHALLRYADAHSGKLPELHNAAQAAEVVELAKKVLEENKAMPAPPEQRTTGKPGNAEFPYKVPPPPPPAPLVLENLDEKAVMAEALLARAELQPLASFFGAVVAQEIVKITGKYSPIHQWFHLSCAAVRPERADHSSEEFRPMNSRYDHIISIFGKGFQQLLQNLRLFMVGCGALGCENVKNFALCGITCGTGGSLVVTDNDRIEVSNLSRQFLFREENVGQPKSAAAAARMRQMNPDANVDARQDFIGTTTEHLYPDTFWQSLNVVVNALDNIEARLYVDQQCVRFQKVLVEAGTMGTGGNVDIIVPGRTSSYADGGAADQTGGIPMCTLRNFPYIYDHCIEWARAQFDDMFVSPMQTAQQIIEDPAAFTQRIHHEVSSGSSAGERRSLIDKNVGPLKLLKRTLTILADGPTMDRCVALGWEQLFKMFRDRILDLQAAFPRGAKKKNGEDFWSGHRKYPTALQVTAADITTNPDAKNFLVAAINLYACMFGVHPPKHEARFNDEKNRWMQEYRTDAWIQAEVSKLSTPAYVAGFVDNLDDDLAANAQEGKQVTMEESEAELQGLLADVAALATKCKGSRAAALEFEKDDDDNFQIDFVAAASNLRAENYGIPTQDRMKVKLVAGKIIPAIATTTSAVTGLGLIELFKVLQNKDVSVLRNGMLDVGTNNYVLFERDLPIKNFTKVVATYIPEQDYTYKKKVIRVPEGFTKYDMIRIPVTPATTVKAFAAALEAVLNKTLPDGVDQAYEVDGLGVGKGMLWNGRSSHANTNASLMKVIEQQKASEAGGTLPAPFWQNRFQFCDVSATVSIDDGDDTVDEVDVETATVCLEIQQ

[3] = biological target: Sialic acid-binding Ig-like lectin 9 (Homo sapiens) (UniProt Q9Y336); assay: Hs-Siglec9 ALPHAscreen SOP 20170721; settings: 10 µM
Sialic acid-binding Ig-like lectin 9 (Homo sapiens), sequence (Q9Y336 whole entry): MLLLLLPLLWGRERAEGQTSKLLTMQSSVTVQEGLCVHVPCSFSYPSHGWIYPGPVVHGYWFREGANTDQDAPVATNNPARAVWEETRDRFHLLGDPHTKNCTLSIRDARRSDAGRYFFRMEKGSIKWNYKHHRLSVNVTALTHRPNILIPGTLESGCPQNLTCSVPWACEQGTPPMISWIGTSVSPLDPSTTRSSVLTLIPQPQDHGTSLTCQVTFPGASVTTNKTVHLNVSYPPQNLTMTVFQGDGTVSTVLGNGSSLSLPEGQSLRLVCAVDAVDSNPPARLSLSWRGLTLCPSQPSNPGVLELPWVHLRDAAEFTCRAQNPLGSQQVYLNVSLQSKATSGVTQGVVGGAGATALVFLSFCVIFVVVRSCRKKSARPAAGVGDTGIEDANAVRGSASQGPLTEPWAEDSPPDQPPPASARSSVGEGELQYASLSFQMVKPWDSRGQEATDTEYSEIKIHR

Trypanosoma cruzi = assay: Trypanosoma cruzi phosphomannomutase and mannose-1-phosphate guanylyltransferase assay; assay type: functional; settings: 10 µM
[4] = biological target: T2, Arginase-2, mitochondrial (Homo sapiens) (UniProt P78540); assay: in vitro enzyme assay to detect the production of urea directly proportional to the activity of Arginase II; assay type: functional; settings: 33.3 µM; note: in the data most compounds retested in dose-response had high values
T2 sequence (whole entry): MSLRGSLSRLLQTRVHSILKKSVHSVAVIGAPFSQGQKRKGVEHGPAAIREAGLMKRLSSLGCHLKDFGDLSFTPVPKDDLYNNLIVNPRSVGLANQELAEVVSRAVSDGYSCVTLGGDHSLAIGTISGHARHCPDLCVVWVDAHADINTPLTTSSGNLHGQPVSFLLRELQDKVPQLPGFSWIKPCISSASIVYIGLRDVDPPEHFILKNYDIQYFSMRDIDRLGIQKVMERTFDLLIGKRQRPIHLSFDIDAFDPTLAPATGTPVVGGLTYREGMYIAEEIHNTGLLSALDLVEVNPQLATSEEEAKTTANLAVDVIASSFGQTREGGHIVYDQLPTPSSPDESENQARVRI

[5] = biological target: T3, Proteasome subunit beta (Trypanosoma cruzi) (UniProt O96673); assay: Trypanosoma cruzi proteasome chymotrypsin-like activity (TcProtChymo) assay.; note: in the data most compounds retested in dose-response had high values; assay type: functional; settings: 9.37 µM
T3 sequence (whole entry): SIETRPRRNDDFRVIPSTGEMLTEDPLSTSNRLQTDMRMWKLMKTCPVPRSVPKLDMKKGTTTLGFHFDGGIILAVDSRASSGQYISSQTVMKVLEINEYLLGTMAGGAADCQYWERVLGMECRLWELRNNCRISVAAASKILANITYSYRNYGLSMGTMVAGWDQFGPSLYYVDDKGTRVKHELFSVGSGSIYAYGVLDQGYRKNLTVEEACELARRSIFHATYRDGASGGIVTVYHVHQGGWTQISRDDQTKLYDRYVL

Homo sapiens = species: Homo sapiens; assay: To identify inhibition of the IFN signalling (Jak-Stat) pathway via expression of an eGFP reporter gene under the control of an IFN-stimulated response element (ISRE) containing MxA promoter.; assay type: functional; settings: 30 µM
[6] = biological target: T4, Tyrosyl-tRNA synthetase, putative (Trypanosoma cruzi (strain CL Brener)) (UniProt Q4DSP6); assay: Trypanosoma cruzi tyrosyl tRNA synthetase (TcYRS) _High Tyrosine SOP; assay type: functional; settings: 30 µM; note: in the data most compounds retested in dose-response had high values
T4 sequence (whole entry): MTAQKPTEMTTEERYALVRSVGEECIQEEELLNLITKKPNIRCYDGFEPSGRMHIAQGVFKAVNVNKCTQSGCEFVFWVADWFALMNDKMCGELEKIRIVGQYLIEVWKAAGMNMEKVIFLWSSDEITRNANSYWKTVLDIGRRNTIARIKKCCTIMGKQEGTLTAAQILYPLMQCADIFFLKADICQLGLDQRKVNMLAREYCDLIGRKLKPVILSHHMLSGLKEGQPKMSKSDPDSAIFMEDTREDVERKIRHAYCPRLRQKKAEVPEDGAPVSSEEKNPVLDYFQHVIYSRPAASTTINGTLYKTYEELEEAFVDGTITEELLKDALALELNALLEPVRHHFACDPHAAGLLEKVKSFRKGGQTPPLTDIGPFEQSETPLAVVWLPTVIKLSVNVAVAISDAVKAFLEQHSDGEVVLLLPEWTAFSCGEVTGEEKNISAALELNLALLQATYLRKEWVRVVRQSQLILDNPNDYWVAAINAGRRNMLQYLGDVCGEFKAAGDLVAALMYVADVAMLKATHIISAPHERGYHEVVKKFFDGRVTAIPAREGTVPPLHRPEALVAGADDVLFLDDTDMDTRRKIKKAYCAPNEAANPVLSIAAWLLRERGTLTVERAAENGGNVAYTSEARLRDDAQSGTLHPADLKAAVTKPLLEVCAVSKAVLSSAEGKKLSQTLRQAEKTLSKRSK

[7] = biological target: T4, Tyrosyl-tRNA synthetase, putative (Trypanosoma cruzi (strain CL Brener)); assay: Trypanosoma cruzi tyrosyl tRNA synthetase (TcYRS) SOP; assay type: functional; settings: 30 µM
[8] = biological target: Chromo domain-containing protein 1 (Saccharomyces cerevisiae (strain ATCC 204508 / S288c) (Baker's yeast)) (UniProt P32657); assay: ScCHD-1 Enzyme Inhibition Assay; assay type: functional; settings: 30 µM; note: in the data most compounds retested in dose-response had high values
Chromo domain-containing protein 1 (Saccharomyces cerevisiae (strain ATCC 204508 / S288c) (Baker's yeast)), sequence (P32657 whole entry, the tested form may be a part): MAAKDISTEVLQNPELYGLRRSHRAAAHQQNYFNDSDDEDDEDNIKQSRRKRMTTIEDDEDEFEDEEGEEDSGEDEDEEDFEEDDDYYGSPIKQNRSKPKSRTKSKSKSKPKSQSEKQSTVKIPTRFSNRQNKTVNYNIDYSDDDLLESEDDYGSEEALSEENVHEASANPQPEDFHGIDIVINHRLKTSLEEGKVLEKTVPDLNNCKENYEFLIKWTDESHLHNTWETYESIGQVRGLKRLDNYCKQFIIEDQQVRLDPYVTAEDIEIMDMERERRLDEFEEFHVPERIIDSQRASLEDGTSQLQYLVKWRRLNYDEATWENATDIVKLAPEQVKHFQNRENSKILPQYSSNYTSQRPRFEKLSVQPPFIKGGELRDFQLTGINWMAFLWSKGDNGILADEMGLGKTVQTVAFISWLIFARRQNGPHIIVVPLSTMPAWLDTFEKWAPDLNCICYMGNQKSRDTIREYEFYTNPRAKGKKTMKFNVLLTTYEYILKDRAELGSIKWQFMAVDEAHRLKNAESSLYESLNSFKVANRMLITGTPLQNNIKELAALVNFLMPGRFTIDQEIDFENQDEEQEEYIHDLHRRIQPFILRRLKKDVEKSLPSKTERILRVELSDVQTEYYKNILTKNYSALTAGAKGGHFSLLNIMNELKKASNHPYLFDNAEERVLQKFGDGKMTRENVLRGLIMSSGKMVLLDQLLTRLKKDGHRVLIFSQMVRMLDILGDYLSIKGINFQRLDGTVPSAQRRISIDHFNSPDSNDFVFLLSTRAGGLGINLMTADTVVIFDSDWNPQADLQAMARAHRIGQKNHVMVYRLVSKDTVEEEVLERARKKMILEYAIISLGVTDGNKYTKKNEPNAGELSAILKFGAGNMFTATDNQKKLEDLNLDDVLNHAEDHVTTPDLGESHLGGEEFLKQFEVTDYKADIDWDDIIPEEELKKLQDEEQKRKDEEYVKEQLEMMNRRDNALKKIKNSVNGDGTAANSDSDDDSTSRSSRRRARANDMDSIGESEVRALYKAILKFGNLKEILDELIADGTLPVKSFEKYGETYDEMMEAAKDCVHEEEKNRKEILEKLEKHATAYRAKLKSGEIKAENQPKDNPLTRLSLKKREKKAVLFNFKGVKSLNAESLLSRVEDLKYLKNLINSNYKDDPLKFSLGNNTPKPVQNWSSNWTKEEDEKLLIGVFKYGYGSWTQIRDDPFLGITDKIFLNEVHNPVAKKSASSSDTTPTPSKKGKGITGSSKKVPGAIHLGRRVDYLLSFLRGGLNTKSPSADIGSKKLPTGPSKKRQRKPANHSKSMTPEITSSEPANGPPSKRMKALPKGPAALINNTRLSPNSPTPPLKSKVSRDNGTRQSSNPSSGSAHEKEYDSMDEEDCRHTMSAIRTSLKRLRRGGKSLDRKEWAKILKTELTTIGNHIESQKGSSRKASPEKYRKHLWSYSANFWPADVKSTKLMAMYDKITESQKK

Protein translocase subunit SecA (Escherichia coli (strain K12)), sequence (P10408 whole entry): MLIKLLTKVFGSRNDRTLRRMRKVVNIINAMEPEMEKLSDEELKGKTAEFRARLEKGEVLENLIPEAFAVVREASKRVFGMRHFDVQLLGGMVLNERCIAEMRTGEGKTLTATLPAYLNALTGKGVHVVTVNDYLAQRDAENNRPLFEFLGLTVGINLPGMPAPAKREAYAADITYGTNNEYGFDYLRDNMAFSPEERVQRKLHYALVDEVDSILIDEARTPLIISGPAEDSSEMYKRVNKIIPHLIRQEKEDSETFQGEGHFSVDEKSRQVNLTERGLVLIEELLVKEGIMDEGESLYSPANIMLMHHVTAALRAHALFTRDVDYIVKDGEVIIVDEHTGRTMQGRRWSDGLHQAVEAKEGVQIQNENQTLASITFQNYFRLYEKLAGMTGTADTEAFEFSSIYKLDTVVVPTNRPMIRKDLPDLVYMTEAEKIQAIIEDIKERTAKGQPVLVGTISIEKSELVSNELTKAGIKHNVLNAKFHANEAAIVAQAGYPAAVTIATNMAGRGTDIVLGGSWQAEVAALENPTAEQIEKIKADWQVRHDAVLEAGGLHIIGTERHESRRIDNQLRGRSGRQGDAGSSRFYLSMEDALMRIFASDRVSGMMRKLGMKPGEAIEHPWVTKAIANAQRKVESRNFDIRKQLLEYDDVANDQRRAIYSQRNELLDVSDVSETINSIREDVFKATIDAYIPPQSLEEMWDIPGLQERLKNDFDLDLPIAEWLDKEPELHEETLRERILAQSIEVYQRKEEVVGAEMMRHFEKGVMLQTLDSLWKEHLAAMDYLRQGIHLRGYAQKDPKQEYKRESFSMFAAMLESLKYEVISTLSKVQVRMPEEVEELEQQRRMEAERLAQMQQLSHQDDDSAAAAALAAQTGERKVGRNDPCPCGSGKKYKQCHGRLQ

| Compound | Percent Effect [1] | Percent Effect [2] | Percent Effect [3] | Percent Effect (Trypanosoma cruzi) | Percent Effect [4] | Percent Effect [5] | Percent Effect (Homo sapiens) | Percent Effect [6] | Percent Effect [7] | Percent Effect [8] |
| --- | --- | --- | --- | --- | --- | --- | --- | --- | --- | --- |
| Cc1ccc(OCCC(=O)N2CCN(c3cnccn3)CC2)cc1C | 1.26% | 13% | -2.1% | -5.78% | 3.48% | 14.9% | 16.1% | 6.86% | 18.8% | -6.5% |
| COC(=O)COc1nc(CC(C)C)c2c(c1C#N)CCCC2 | -4.25% | 2.7% | -5.64% | -7.86% | -5.94% | 10.6% | 38.2% | -2.66% | 4.88% | -4.12% |
| COc1ccccc1OCCN1CCCC(c2cc(C(N)=O)[nH]n2)C1 (stereo not given) | -3.66% | 2.67% | 8.25% | -3.01% | 4.43% | 12% | -0.623% | 2.63% | 5.13% | -8.44% |
| COc1ccccc1-c1cc(C(F)(F)F)c2c(C)nn(CC(=O)O)c2n1 | 5.48% | 14.7% | -8.22% | -2.56% | 6.64% | 11.5% | 26.5% | -13.8% | -17.5% | -17.5% |
| COCC(=O)N1CC[C@@H](O)[C@@H]1Cc1ccccc1 | -2.38% | 3.9% | -3.29% | 1.27% | -4.45% | 6.27% | -19.5% | -5.79% | 0% | -0.374% |
| CCN(CC)C1CCN(C(=O)NCc2nncn2CC)CC1 | -3.6% | 13.3% | -2.94% | 3.41% | 3.55% | 12% | 21.2% | 0.526% | 7.69% | -11.2% |
| Cn1ccc(C(=O)NCc2ccc(N3CCCC3)nc2)cc1=O | -3.18% | 8% | 10.6% | 1% | 0% | 5.85% | 21.7% | 3.68% | 5.13% | -7.64% |
| CC(=O)N1CCCN(CC(C)(O)c2cccc(C(F)(F)F)c2)CC1 (stereo not given) | -3.98% | 10.4% | 8.53% | 2.42% | -7.99% | 3.51% | -6.46% | 6.86% | 16.5% | -9.58% |
| CC(C)n1ccnc1C1CCN(C(=O)C2COc3ccccc3O2)CC1 (stereo not given) | -9.12% | 5.41% | 10.4% | 7.08% | 12.9% | 13.2% | -5.55% | 7.98% | 14.6% | -3.02% |
| c1nc2n(n1)CC(NCc1csc(-c3ccsc3)n1)CC2 (stereo not given) | -1.39% | 7.69% | -4.25% | 1.97% | 9.43% | 2.3% | 6.22% | 9.09% | 20.5% | -0.275% |
| Cc1cc(CNc2cc(Cl)ccc2OCCS(C)(=O)=O)no1 | -0.942% | 5.13% | -13.6% | 7.42% | -1.23% | -4.01% | -4.69% | 2.39% | 10.8% | 0.127% |
| COCCN1CCN(Cc2cccc(C(N)=O)c2)CC1C (stereo not given) | -2.01% | 29.3% | -8.56% | 2.81% | -2.66% | 17.6% | 16.2% | 2.63% | 12.8% | -19.1% |
| O=C(Nc1ccccc1)C1=CC2(CCNCC2)c2ccccc21 | -2.8% | 9.09% | 1.86% | -0.938% | 3.2% | 13.5% | -1.59% | -2.9% | -2.5% | -4.38% |
| CCN(C(=O)c1ccc(-n2ncc(C#N)c2N)cc1)C1CCCC1 | -1.54% | 15.6% | 1.83% | -0.187% | -5.12% | 6.67% | 3.59% | -14.7% | 16.5% | -7.19% |
| Cc1ncc2c(n1)CCN(Cc1nc3ccccc3o1)C2 | -4.63% | 16% | -1.93% | 0.201% | -6.21% | 16% | -5.07% | 7.89% | 25.6% | -11% |
| CC(C)c1noc(CCCC(=O)NC2CCS(=O)(=O)C2)n1 (stereo not given) | -0.362% | 13.3% | -4.53% | 2.01% | -7.98% | 12.6% | 8.49% | 5.79% | 15.4% | -11% |
| Cc1noc(C)c1C(=O)N1C[C@H]2CCC[C@@]2(COc2ccccn2)C1 | -6.59% | 11.7% | 1.71% | 8.28% | -7.29% | 12.3% | -28.1% | 3.68% | 12.8% | -2.44% |
| CCN(Cc1cccc2c1OCO2)C(=O)NC1CC1 | -0.28% | 13% | 9.18% | 1.68% | -7.17% | 1.75% | 3.66% | 3.92% | 28.2% | -7.71% |
| CS(=O)(=O)c1ccccc1C(=O)NCCCN1CCc2ccccc2C1 | -5.27% | 18.7% | 2.07% | 7.03% | -0.887% | 17.1% | -1.14% | 3.68% | 15.4% | -11.6% |
| Cc1ccc(CN(C)CC(=O)NC2(C)CCS(=O)(=O)C2)cc1 (stereo not given) | -0.346% | 8% | -1.85% | -2.81% | -1.77% | 7.89% | 21.9% | 10% | 15.4% | -11.2% |
